Screens deposited in PubChem by SRMLSC.
Compounds with a hit are over-represented: about 6.5% of the library has one in this group of screens.
Fluor 339 460: intrinsic fluorescence of library compounds, ex339/em460 – biochemical, MLSMR library, data from DPM-DC assay, artefact control, profiling panel; 65,000 compounds, 5.5% hits; fluorescence fold increase at 10 µM; compound autofluorescence, ex339/em460 nm, NADH buffer; active compounds read high; 1 = no-compound wells, NADH background;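 active means at 10 µM, mean starting fluorescence two-fold or more over control wells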;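 further: signal is the first read of a kinetic run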
MK inhibit: S. pneumoniae mevalonate kinase inhibition; 65,000 compounds, 0.48% hits; inhibition, % at 10 µM; purified MK, PK/LDH-coupled NADH absorbance 340 nm;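 active means ranked among the strongest by inhibition in the single 10 µM screen, a fixed top-ranked set picked for dose follow-up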
Spn DPM-DC inh: S. pneumoniae DPM-DC inhibition | calls only at 10 µM | AID 556 | 65,000 compounds, 0.49% hits | purified DPM-DC, PK/LDH coupled NADH fluorescence;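 active means the 320 compounds with the highest percent inhibition in the single-dose primary screen, excluding strongly autofluorescent ones, cut at about 32% in these data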;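 further: kinetic rate of NADH fluorescence loss reporting ADP formed by the decarboxylase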
NADH coupling: inhibitors of enzymes used to reach an NAD/NADH endpoint | coupled PK/LDH NADH assays, four targets | IC50, µM (doses to about 10 µM), without a hit: at the top dose inhibition | 65,000 compounds, 0.02% hits | AID 774;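 active means single-dose screening hits from any of four coupled enzyme assays that gave an IC50 when retested across doses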;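 further: the DPM-DC format reads NADH fluorescence rather than 340 nm absorbance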
Abs 340nm: compound absorbs light at 340 nm; fold change at 10 µM; compound absorbance at 340 nm, fold over control; 65,000 tested, under 10 active;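 active means at 10 µM dose, initial 340 nm absorbance at least 2 fold that of control wells; inactive means change under 2 fold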;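 further: initial absorbance extrapolated from kinetic A340 decline of NADH oxidation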
PMK inhibit: blocks S. pneumoniae phosphomevalonate kinase. purified PMK, PK/LDH-coupled NADH absorbance 340 nm. 65,000 compounds, 0.49% hits. AID 539. inhibition, % at 10 µM;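 active means top-ranked compounds by inhibition in the single 10 µM screen, taking a fixed number of the strongest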;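 further: 0% = full reaction with DMSO carrier and 100% = background rate without enzyme reaction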
Active calls of the source: *; i = inactive; / = no result shown.

SMILES | Fluor 339 460 | MK inhibit | Spn DPM-DC inh | NADH coupling | Abs 340nm | PMK inhibit
COc1cc(S(=O)(=O)N2CCCC3(CCCCC3)C2)ccc1-n1cnnn1 | 2.8* | 6 | i | 3% | 1 | 0
CCN(CC)CCOC(=O)c1c(C)oc2ccc(OC)cc12 | 1.1 | 4 | i | 7% | 1 | 14
N#Cc1nc(-c2ccco2)oc1N1CCN(Cc2ccccc2)CC1 | 1.7 | 14 | i | 12% | 1.1 | 13
Cc1oc2cc3c(C(=O)OCCN(C)C)c(C)oc3cc2c1C(=O)OCCN(C)C | 1.1 | 4 | i | 10% | 1 | 0
COCCn1c(N)c(C(=O)OCc2ccccc2)c2nc3ccccc3nc21 | 3.8* | 0 | / | 4% | 1.1 | 8
CCc1cc(=O)oc2cc(C)cc(O)c12 | 1.1 | 6 | i | 7% | 1.1 | 15
CCCCn1c(SCC(=O)NCc2ccccc2)nc2ccc(N3CCOCC3)cc2c1=O | 2.2* | 5 | i | 5% | 1 | 3
CCOC(=O)c1cc2c(=O)n3cccc(C)c3nc2n(CC2CCCO2)c1=NC(C)=O (centres undefined) | 2.9* | 0 | / | 5% | 1 | 9
Cc1cc2ccccc2c(=O)[nH]1 | 1.7 | 0 | i | 6% | 1.1 | 11
COc1ccc(NC(=O)c2cnc3sccn3c2=O)cc1 | 0.95 | 4 | i | 7% | 1.2 | 15
COc1ccc2cc(C#N)c(NC(C)C)nc2c1 | 2.6* | 9 | / | 3% | 1 | 8
Cc1cc(=O)oc2cc(OCC(=O)NCCCN3CCOCC3)ccc12 | 1.8 | 7 | i | 8% | 1.1 | 5
COc1ccc(-c2cc(C(=O)N3CCN(c4ccccn4)CC3)c3ccccc3n2)cc1 | 2.7* | 0 | i | 9% | 1.1 | 16
Cc1ccc(-c2ccc(CCC(=O)O)n2NC(=O)c2ccco2)cc1 | 1.1 | 10 | i | 7% | 1 | 12
N#Cc1cc2c(=O)n3ccccc3nc2n(CCCN2CCOCC2)c1=O | 3.9* | 10 | / | 12% | 1 | 14
COc1ccc(-c2cc3nc4n(c(=O)c3s2)CCC4)cc1 | 3* | 6 | / | 4% | 1 | 9
CCOC(=O)N1CCC(NC(=O)CCC(=O)N2CC(C)Oc3ccc(Cl)cc32)CC1 (centres undefined) | 1 | 3 | i | 11% | 0.99 | 9
O=C(OCn1nnc2ccccc2c1=O)c1cc2ccccc2o1 | 1.1 | 3 | i | 3% | 0.98 | 16
N=c1c(C(=O)NCc2ccco2)cc2c(=O)n3ccccc3nc2n1Cc1ccc(Cl)cc1 | 2.5* | 6 | i | 7% | 1.1 | 5
CCOC(=O)C(O)(CCC(O)(C(=O)OCC)C(=O)OCC)C(=O)OCC | 1.1 | 1 | i | 0% | 1.1 | 0
Cc1c(S(=O)(=O)N2CCc3ccccc3C2)c(=O)n(C)c(=O)n1C | 1.1 | 2 | i | 5% | 1.1 | 7
CCOC(=O)c1sc2cccc(F)c2c1N | 2.7* | 0 | / | 5% | 0.99 | 11
O=c1nc(-c2ccccc2)cc(-c2ccccc2)[nH]1 | 2.2* | 0 | / | 3% | 1.1 | 5
O=c1[nH]c(=O)n(Cc2ccco2)c2c1C(C(F)(F)F)(C(F)(F)F)N=C(C1CCCCC1)N2 | 2.1* | 5 | i | 5% | 1.1 | 0
CCN1CCCC1CNC(=O)c1cc2c(-c3ccc(Cl)cc3)nn(C)c2s1 (centres undefined) | 2.1* | 6 | / | 5% | 1.1 | 3
SMILES | Fluor 339 460 | MK inhibit | Spn DPM-DC inh | NADH coupling | Abs 340nm | PMK inhibit
CCOC(=O)Cc1csc(SCc2nc3ccccc3c(=O)[nH]2)n1 | 1.2 | 7 | i | 5% | 1 | 7
O=C(Oc1cc2oc(=O)c3c(c2cc1Cl)CCCC3)c1ccco1 | 2.5* | 10 | / | 4% | 1.1 | 11
COc1ccc(C)cc1NC(=O)c1cc2c(C)nc3ccccc3c2o1 | 5* | 8 | / | 7% | 1.1 | 6
CCOC(=O)c1cnn2c1[nH]c(=O)c1ccccc12 | 2.3* | 6 | / | 6% | 1 | 6
O=C(CN(C(=O)CNC(=O)c1ccco1)c1ccc(Cl)c(Cl)c1)NC1CCCCC1 | 1.1 | 15 | i | 9% | 0.98 | 11
Cc1nc2ccc(NC(=O)N3CCSCC3)cc2nc1C | 1.9 | 5 | / | 3% | 1.1 | 0
